Test results: the supplement of paper PMC11732987, “Enantioselective OTUD7B fragment discovery through chemoproteomics screening and high-throughput optimisation” (Communications Chemistry, 2025)

Assays:
Test in all cases: log2 ratio of Biotin-Ahx-Ub-VS probe labelling (fragment/DMSO); higher = less target engagement (more negative = stronger competition), active = hit call of the paper (q ≤ 0.05, log2 ratio ≤ -1)
Details in all cases: compound concentration: 200 uM; treatment time: 3 h
USP19 = target: T1, USP19 (UniProt O94966)
T1 sequence (whole entry): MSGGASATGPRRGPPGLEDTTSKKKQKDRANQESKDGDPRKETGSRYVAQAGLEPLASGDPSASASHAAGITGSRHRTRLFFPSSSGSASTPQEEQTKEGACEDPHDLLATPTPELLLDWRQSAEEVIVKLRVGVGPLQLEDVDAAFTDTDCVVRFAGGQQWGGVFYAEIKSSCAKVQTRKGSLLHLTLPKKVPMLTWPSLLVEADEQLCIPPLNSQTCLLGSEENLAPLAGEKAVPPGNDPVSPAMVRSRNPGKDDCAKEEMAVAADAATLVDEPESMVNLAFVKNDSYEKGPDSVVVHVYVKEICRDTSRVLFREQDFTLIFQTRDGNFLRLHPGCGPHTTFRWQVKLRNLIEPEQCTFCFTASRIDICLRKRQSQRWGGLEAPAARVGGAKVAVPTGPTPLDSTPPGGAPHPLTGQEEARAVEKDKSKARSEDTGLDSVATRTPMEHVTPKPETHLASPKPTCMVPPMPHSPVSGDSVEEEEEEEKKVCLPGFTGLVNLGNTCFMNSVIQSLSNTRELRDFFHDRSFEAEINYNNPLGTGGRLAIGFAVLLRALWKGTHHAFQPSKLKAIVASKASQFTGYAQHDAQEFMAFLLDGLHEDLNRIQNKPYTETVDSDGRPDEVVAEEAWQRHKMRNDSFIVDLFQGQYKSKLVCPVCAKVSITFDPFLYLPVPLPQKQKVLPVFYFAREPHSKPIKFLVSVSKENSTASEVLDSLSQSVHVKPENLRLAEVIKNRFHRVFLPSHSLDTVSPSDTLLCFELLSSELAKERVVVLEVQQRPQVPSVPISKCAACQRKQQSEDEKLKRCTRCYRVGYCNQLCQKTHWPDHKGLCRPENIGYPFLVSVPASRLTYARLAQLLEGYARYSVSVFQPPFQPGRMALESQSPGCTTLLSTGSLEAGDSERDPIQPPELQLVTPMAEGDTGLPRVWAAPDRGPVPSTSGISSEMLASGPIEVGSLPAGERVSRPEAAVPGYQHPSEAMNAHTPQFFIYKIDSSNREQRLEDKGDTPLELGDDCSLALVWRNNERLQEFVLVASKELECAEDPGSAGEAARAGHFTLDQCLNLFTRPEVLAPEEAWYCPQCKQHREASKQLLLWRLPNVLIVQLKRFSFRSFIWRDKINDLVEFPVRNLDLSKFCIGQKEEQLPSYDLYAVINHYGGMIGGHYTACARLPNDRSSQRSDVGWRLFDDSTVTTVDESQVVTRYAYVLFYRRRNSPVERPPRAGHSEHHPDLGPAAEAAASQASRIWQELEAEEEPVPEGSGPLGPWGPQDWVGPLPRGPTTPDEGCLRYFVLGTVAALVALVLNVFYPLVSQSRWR
How it was run: (§1)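 Triplicate samples of HEK293T lysate, 495 µg each, received fragment at 200 µM or vehicle for 3 h, followed by Biotin-Ahx-Ub-VS (0.5 µM final) for 1 h. After NeutrAvidin enrichment of labelled DUBs and LysC/trypsin digestion, peptides were run by diaPASEF LC-MS/MS. The values are average log2 fragment/vehicle ratios from global-median-normalised Spectronaut label-free quantities, tested by unpaired t-test on proteins having ≥2 unique peptides.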

USP24 = USP24 (UniProt Q9UPU5)
How it was run: as §1

USP25 = target: T2, USP25 (UniProt Q9UHP3)
T2 sequence (whole entry): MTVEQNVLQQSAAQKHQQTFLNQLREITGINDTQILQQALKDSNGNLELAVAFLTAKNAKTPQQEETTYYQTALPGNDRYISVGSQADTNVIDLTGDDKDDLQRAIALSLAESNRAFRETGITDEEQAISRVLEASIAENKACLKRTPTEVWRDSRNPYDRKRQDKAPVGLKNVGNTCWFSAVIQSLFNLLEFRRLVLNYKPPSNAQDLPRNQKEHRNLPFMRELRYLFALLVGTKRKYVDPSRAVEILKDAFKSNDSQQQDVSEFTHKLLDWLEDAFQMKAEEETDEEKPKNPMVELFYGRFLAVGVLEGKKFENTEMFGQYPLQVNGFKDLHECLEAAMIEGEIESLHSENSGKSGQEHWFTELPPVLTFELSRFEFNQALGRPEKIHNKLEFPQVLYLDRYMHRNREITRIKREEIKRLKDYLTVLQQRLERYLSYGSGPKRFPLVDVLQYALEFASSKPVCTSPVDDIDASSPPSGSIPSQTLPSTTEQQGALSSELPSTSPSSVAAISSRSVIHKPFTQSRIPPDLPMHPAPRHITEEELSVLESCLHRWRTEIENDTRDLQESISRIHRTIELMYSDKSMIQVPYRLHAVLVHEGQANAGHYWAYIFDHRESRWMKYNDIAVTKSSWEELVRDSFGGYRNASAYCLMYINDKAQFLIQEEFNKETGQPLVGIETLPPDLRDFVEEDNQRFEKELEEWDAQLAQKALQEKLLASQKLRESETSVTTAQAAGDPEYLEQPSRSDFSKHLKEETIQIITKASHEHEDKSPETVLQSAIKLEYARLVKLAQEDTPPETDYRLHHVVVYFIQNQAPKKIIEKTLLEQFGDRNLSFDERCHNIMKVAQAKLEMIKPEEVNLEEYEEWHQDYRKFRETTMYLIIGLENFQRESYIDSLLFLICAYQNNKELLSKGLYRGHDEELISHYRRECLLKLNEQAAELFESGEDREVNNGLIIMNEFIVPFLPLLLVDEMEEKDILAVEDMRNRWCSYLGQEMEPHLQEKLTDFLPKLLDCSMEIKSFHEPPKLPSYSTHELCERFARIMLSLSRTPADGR
How it was run: as §1

USP28 = target: T3, USP28 (UniProt Q96RU2)
T3 sequence (whole entry): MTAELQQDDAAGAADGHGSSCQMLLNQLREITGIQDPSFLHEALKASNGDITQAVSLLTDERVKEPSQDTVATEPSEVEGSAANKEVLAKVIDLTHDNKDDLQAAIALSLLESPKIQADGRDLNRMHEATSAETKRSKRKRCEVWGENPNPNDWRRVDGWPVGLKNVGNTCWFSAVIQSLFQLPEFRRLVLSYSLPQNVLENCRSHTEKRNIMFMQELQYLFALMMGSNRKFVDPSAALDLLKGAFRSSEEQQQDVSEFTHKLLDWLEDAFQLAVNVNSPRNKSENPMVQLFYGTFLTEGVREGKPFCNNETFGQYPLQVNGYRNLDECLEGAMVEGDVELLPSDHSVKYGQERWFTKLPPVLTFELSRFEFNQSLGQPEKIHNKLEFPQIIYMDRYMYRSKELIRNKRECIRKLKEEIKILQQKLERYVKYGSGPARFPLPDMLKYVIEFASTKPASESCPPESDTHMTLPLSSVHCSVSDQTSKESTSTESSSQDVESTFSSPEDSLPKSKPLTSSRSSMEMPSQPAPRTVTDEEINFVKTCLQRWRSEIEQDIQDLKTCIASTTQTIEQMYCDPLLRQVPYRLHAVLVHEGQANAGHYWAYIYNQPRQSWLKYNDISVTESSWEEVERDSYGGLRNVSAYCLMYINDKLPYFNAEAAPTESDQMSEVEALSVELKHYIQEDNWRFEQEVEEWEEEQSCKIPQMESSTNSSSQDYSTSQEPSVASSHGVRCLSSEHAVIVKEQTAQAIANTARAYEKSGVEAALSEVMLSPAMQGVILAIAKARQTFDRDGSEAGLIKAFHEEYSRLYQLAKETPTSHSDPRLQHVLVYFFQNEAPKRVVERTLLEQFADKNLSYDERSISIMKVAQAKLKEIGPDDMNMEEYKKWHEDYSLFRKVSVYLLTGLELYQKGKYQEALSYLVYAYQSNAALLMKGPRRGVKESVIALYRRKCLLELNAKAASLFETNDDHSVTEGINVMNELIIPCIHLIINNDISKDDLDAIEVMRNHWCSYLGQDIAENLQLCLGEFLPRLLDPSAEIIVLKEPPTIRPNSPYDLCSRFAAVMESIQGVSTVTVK
How it was run: as §1

Measured: log2 ratio of Biotin-Ahx-Ub-VS probe labelling

USP24, sequence (Q9UPU5 whole entry): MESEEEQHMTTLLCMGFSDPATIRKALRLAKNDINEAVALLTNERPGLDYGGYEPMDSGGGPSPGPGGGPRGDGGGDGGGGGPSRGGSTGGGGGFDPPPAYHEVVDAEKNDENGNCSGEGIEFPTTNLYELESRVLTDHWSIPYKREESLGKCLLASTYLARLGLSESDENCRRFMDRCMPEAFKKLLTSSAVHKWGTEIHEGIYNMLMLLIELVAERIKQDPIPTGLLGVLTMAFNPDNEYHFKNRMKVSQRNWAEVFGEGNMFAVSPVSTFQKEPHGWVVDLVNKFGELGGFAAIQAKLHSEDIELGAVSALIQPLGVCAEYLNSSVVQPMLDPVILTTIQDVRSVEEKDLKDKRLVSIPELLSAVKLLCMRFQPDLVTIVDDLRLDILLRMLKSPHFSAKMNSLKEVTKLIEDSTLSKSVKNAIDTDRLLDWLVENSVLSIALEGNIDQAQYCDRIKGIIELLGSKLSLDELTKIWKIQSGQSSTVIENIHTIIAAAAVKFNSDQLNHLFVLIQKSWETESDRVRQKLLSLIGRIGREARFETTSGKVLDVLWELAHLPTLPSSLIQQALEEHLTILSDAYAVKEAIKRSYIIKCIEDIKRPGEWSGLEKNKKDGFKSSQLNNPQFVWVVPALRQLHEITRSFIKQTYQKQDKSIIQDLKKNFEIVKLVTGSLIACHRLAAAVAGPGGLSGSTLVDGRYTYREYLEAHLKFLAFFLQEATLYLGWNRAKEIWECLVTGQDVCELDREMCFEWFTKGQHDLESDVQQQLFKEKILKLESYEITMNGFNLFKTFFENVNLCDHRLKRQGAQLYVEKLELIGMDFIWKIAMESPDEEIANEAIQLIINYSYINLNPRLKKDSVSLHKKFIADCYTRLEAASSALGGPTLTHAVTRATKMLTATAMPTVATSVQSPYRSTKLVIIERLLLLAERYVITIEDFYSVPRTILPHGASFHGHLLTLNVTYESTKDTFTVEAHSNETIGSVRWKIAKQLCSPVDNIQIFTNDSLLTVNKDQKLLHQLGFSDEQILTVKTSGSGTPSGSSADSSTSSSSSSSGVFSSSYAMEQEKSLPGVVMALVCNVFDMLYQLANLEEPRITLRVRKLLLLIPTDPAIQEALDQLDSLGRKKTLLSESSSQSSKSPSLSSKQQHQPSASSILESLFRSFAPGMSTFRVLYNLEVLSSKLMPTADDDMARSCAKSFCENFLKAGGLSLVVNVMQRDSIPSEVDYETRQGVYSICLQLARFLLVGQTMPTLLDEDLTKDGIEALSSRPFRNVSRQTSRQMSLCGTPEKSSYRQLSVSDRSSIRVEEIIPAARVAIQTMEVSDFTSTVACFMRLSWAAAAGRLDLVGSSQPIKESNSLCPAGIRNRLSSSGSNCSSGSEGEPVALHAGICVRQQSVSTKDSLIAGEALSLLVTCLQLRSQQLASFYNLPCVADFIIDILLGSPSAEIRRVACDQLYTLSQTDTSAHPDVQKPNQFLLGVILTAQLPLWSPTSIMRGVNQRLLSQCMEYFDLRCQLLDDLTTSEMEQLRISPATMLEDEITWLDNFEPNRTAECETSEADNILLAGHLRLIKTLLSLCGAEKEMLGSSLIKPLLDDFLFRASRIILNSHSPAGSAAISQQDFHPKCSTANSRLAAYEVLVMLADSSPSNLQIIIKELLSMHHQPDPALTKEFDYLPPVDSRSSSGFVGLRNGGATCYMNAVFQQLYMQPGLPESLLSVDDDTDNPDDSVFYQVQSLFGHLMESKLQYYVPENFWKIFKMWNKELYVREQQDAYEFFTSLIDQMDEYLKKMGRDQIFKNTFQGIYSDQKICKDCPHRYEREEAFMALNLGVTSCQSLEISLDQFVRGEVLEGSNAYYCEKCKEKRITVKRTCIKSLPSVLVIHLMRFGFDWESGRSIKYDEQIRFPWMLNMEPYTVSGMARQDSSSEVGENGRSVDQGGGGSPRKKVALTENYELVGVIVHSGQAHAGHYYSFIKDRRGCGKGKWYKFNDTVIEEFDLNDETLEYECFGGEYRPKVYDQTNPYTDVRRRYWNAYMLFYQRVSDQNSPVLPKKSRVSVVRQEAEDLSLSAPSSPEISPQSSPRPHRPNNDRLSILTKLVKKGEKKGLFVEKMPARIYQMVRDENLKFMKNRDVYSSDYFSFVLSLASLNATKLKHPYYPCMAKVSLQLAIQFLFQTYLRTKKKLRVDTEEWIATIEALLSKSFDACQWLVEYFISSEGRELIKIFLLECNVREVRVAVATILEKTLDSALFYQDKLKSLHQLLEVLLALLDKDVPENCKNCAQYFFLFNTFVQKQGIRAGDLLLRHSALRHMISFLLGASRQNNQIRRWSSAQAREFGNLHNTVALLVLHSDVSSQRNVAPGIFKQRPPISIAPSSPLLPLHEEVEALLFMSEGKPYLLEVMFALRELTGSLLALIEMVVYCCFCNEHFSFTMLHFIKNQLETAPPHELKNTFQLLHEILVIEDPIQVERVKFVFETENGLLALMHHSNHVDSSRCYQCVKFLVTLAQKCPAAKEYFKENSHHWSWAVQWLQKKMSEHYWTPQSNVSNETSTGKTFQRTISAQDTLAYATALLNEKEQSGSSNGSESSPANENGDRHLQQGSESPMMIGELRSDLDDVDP

O=C(CCl)N1CCC2(CCC(O)CC2)CC1
inactive: USP19 0.0572 | USP24 -0.133 | USP25 -0.0651 | USP28 -0.372
